# Results reported in PubChem BioAssay AID1117361 (Southern Research Institute, 2015).
# The whole screen tested about 3,600 compounds, of which about 900 (25%) were called active. How the calls were made is not given here. The list is a sample of the results. Measured potencies and affinities stand elsewhere.
# Target: Protein Tat (Human immunodeficiency virus type 1 group M subtype B (isolate HXB2)) (UniProt P04608)
# Assay: HIV-1 Tat–TAR interaction blockers – biochemical, fluorescence polarization, FAM-labeled TAR RNA, counter-screen for Vif-APOBEC3G degradation inhibitor project, dose response (AID 1117361)
# Conditions: Tat-TAR RNA binding; series mostly up to 100 µM
row,Compound,outcome
1,Cc1[nH]c2ccccc2c1C1=CC(=O)C=CC1=O,inactive
2,CC[n+]1c(/C=C2/C=C(C)CC(C)(C)C2)sc2ccc(OC)cc21,inactive
3,Cc1nn(CC(=O)NC2CC2)c(C)c1S(=O)(=O)N(C)C,inactive
4,C/C(N)=C(/C#N)C(=O)CSc1nnc(Nc2c(C)cccc2C)s1,inactive
5,CC(Oc1ccc(Cl)cc1)c1ccnn1S(C)(=O)=O (centres undefined),inactive
6,CC(=O)Nc1cc(NC(C)=O)cc(C(=O)N2CCCC3CCCCC32)c1 (centres undefined),inactive
7,CCC(=O)Nc1ccc(S(=O)(=O)NC[C@H]2O[C@@H](n3cc(C)c(=O)[nH]c3=O)C[C@@H]2O)cc1,inactive
8,CCOC(=O)CSc1nnc(-c2ccccc2NC(=O)c2ccccc2)o1,inactive
9,O=C(NCc1cn2ccccc2n1)c1ccc2c(c1)OCO2,inactive
10,Cn1ncc2c(Nc3ccc4ccccc4c3)ncnc21,inactive
11,CCC(C)N1C(=O)S/C(=C/c2ccc(Sc3nc4ccccc4[nH]3)o2)C1=O (centres undefined),inactive
12,COc1cccc(-c2cc(C(=O)Nc3cnn(Cc4ccccc4C)c3)no2)c1,inactive
13,Cc1ccc(S(=O)(=O)N2CCN(C(C(=O)Nc3ccc(F)cc3)c3ccccc3)CC2)cc1 (centres undefined),inactive
14,CC(C)c1ccc(NC(=O)C(c2ccccc2)N2CCC3(CC2)OCCO3)cc1 (centres undefined),inactive
15,Cc1[nH]c2ccccc2c1C(=O)Cn1c(=O)oc2ccccc21,inactive
16,O=C(CCC(=O)OCC(=O)c1ccc(F)cc1)NC1CCCCC1,inactive
17,CCOC(=O)C1=C(CSc2nc(C)ccc2C#N)OC(N)=C(C#N)C1c1cccc(OC)c1OC (centres undefined),inactive
18,COc1ccc(N(CC(=O)NCc2ccccc2C)S(=O)(=O)c2ccc(C)cc2)cc1OC,inactive
19,O=C(CN(c1ccc(F)cc1)S(=O)(=O)c1ccc2c(c1)OCCO2)NCc1ccccn1,inactive
20,NNC(=O)c1ccc(N2CCc3ccccc32)c([N+](=O)[O-])c1,inactive
21,O=C(NCc1ccncc1)c1cnccn1,inactive
22,COC(=O)c1ccc(NC(=S)NCCC2=CCCCC2)cc1,inactive
23,CC(=O)Nc1ccc(NC(=O)C(C)OC(=O)CCc2c[nH]c3ccccc23)cc1 (centres undefined),inactive

row,Compound,outcome
1,C/C(=N\NC(=O)c1cnccn1)c1ccc([N+](=O)[O-])cc1,inactive
2,C=CCN(CC=C)C(=S)NC(=O)c1ccc([N+](=O)[O-])cc1,inactive
3,CC1=CC(C)(C)N=C(Nc2nc(C)c3cc(C)cc(C)c3n2)N1,inactive
4,O=C(C/C=N/OCc1c(Cl)cccc1Cl)c1ccc(Cl)cc1,inactive
5,CC(C)(C)OC(=O)N1CCCC1C(=O)N1CCc2ccccc21 (centres undefined),inactive
6,CC(=O)c1cc2c(cc1NC(=O)CSc1nc3ccccc3o1)OCO2,inactive
7,O=[N+]([O-])c1ccc2nc(-c3ccccc3)oc2c1,inactive
8,CC(=O)NNC(=O)C(O)(c1ccccc1)c1ccccc1,inactive
9,CCc1ccc(S(=O)(=O)/N=C2\C=CC(=O)c3ccccc32)cc1,inactive
10,CC(C)c1ccc(S(=O)(=O)/N=C2/C=CC(=O)c3ccccc32)cc1,inactive
11,CN(C)c1ccc(NC(=O)Nc2cccc(Cl)c2)cc1,inactive
12,COc1ccc(C(=O)N2CCCN(C)CC2)cc1S(=O)(=O)N1CCCc2ccccc21,inactive
13,COC(=O)C1=C(C)NC(=O)NC1c1ccc2c(c1)OCO2 (centres undefined),inactive
14,Cc1ccc(CCNC(=O)C2CCN(S(=O)(=O)c3ccc4c(c3)CCC(=O)N4)CC2)cc1,inactive
15,CC1CCCC(NC(=O)C2CCC(CNc3c(N4CCCC4)c(=O)c3=O)CC2)C1C (centres undefined),inactive
16,CCOC(=O)c1c(C)[nH]c(C(=O)COC(=O)CN2C(=O)C3CCCCC3C2=O)c1C (centres undefined),inactive
17,COc1ccc(C(=O)OCC(=O)c2c(N)n(C)c(=O)n(C)c2=O)cc1OC,inactive
18,COc1ccc(CC(=O)Oc2ccc(F)c(F)c2)cc1S(=O)(=O)N1CCOCC1,inactive
19,CC1(C)CCN(Cc2ccccc2)C1CC#N (centres undefined),inactive
20,COC(=O)c1cnn2c(C)c(Cc3cccc(F)c3)c(C)nc12,inactive
21,COC(=O)C1CCN(C(=O)NC(C)(C)C)CC1,inactive
22,COc1cc2oc3ccccc3c2cc1N(CC(=O)N(C)C)S(=O)(=O)c1ccccc1,inactive
23,CCOc1cc(C2NC(=O)NC(C)=C2C(=O)NCc2ccccc2)c(Cl)cc1O (centres undefined),inactive

row,Compound,outcome
1,O=C(O)c1ccc(S(=O)(=O)c2ccc3c(c2)C(=O)N(Cc2ccco2)C3=O)cc1,inactive
2,Cn1c(N)c(C(=O)CCl)c(=O)n(Cc2ccccc2)c1=O,inactive
3,O=C1c2ccccc2C(=O)N1CCC(c1ccc(F)cc1)c1ccco1 (centres undefined),inactive
4,c1ccc(Cn2nnnc2-c2ccco2)cc1,inactive
5,CC1CCCCN1C(=O)c1ccc(S(=O)(=O)N2CCCCC2C)cc1 (centres undefined),inactive
6,COCCn1c(COc2cccc(OC)c2)nnc1SCC(=O)N1CCOCC1,inactive
7,NC(=O)C[C@@H]1N[C@]2(C(=O)Nc3ccccc32)[C@@H]2C(=O)N(c3cc(C(F)(F)F)ccc3Cl)C(=O)[C@H]12,inactive
8,CCn1c(C(=O)OC)cc2c1ccn2-c1ccc(F)cc1,inactive
9,Cc1cccc(N(C(=O)c2ccc(Cl)cc2)C2CS(=O)(=O)CC2OC(=O)c2ccc(Cl)cc2)c1 (centres undefined),inactive
10,O=C(CSc1nncs1)NC(=O)NCc1ccccc1,inactive
11,COc1ccccc1C(=O)C1CCCN(Cc2ccc3c(c2)OCCO3)C1 (centres undefined),inactive
12,COC(=O)c1c(C)[nH]c(C(=O)CSc2ccc(Cl)cc2)c1C,inactive
13,CC(C)(C)c1ccc(NC(=O)N2CCN(c3ccc([N+](=O)[O-])cn3)CC2)cc1,inactive
14,Cn1nccc1NC(=O)Nc1ccc(Cl)cc1,inactive
15,Cn1nc(C(=O)OCC(=O)N2CCc3ccccc32)c2ccccc2c1=O,inactive
16,Cc1ccc(C2(C(F)(F)F)NC(=O)N3CCN=C3S2)cc1 (centres undefined),inactive
17,Cc1nc(N2CCN(Cc3ccccc3)CC2)nc2c1C(=O)CCC2,inactive
18,CCOc1ccc(NC(=O)CCS(=O)(=O)c2ccc(Br)cc2)cc1,inactive
19,CCc1cccc(NC(=O)CCS(=O)(=O)c2ccc(Br)cc2)c1,inactive
20,O=C(CCS(=O)(=O)c1ccc(Br)cc1)NCCc1ccccc1,inactive
21,NS(=O)(=O)c1ccc(CCNC(=O)CCS(=O)(=O)c2ccc(Br)cc2)cc1,inactive
22,COc1ccc(Cl)cc1NC(=O)CCS(=O)(=O)c1ccc(Br)cc1,inactive
23,CCOc1ccccc1NC(=O)CCS(=O)(=O)c1ccc(Br)cc1,inactive
